Assay results taken from PubChem BioAssay AID1159580 (chemical genetic matrix, 2015).
Among all 5,500 compounds or so, about 2,000 (36%) were called active. Another 18% or so got no clear call; they are omitted. This is one part of the list. Unmarked numbers belong to inactive results. No stated cut-off is given here; in the data, active means normalized growth mostly below about 0.91 (no sharp cut-off); inconclusive means no clear call, values can overlap the other calls; inactive means mostly above about 0.92.

Assay: chemical genetic growth profiling, strain panel (AID 1159580);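 further: tested at 20 µM; growth read once vehicle control cultures reached saturation at 30 °C; 1 = growth at the plate median or of vehicle wells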
Conditions: S. cerevisiae deletion strains, growth OD
[1] = locus YJL095W, strain BCK1, stronger effect = lower value

CC(C)=CCCC(C)C1CC[C@@]2(C)C3=C(CC[C@]12C)C1(C)CC[C@H](O)C(C)(C)C1CC3 (stereo not given in full)
normalized growth (locus YBR021W, strain FUR4, stronger effect = lower value): 0.867 | normalized growth (locus YBR229C, strain ROT2, stronger effect = lower value): 1.02 | normalized growth (locus YCL029C, strain bik1, stronger effect = lower value): 0.972 | normalized growth (locus YDL035C, strain GPR1, stronger effect = lower value): 0.904 | normalized growth (locus YDL074C, strain BRE1, stronger effect = lower value): 0.962 | normalized growth (locus YDL101C, strain DUN1, stronger effect = lower value): 0.992 | normalized growth (locus YDL185W, strain tfp1, stronger effect = lower value): 1.01 | normalized growth (locus YDL192W, strain arf1, stronger effect = lower value): 0.977 | normalized growth (locus YDR101C, strain arx1, stronger effect = lower value): 1.01 | normalized growth (locus YDR150W, strain NUM1, stronger effect = lower value): 1.05 | normalized growth (locus YDR162C, strain NBP2, stronger effect = lower value): 0.958 | normalized growth (locus YDR318W, strain mcm21, stronger effect = lower value): 0.985 | normalized growth (locus YDR388W, stronger effect = lower value): 1.03 | normalized growth (locus YDR502C, strain sam2, stronger effect = lower value): 0.945 | normalized growth (locus YER110C, stronger effect = lower value): 1.01 | normalized growth (locus YER155C, strain BEM2, stronger effect = lower value): 1.03 | normalized growth (locus YER167W, strain BCK2, stronger effect = lower value): 1.05 | normalized growth (locus YGL078C, strain dbp3, stronger effect = lower value): 0.875 (active) | normalized growth (locus YGL086W, strain mad1, stronger effect = lower value): 1 | normalized growth (locus YGL248W, strain PDE1, stronger effect = lower value): 0.929 | normalized growth (locus YGR135W, strain pre9, stronger effect = lower value): 0.941 | normalized growth (locus YGR252W, strain gcn5, stronger effect = lower value): 0.78 | normalized growth (locus YHR079C, strain IRE1 (second series), stronger effect = lower value): 1.01 | normalized growth (locus YHR094C, strain hxt1, stronger effect = lower value): 1.02 | normalized growth (locus YHR129C, strain ARP1, stronger effect = lower value): 1.04 | normalized growth (locus YHR200W, strain rpn10, stronger effect = lower value): 1.01 | normalized growth (locus YIL066C, strain RNR3, stronger effect = lower value): 1.03 | normalized growth (locus YIL073C, strain SPO22, stronger effect = lower value): 0.923 | normalized growth (locus YIL125W, strain kgd1, stronger effect = lower value): 1.04 | normalized growth (locus YIR030C, strain dcg1, stronger effect = lower value): 1.02 | normalized growth [1]: 0.947 | normalized growth (locus YJL134W, strain LCB3, stronger effect = lower value): 1.04 | normalized growth (locus YJL168C, strain set2, stronger effect = lower value): 1.02 | normalized growth (locus YJL187C, strain SWE1 (second series), stronger effect = lower value): 0.959 | normalized growth (locus YKL009W, strain mrt4, stronger effect = lower value): 0.822 (active) | normalized growth (locus YKL068W, stronger effect = lower value): 1.03 | normalized growth (locus YKL085W, strain MDH1 (second series), stronger effect = lower value): 1.05 | normalized growth (locus YKL085W, strain MDH1, stronger effect = lower value): 1.05 | normalized growth (locus YKR001C, strain vps1, stronger effect = lower value): 0.94 | normalized growth (locus YLR039C, strain RIC1, stronger effect = lower value): 0.702 | normalized growth (locus YLR058C, strain SHM2, stronger effect = lower value): 0.981 | normalized growth (locus YLR102C, strain apc9, stronger effect = lower value): 1.01 | normalized growth (locus YLR262C, strain YPT6, stronger effect = lower value): 0.664 | normalized growth (locus YLR268W, strain sec22, stronger effect = lower value): 0.957 | normalized growth (locus YLR371W, strain rom2, stronger effect = lower value): 1.02 | normalized growth (locus YLR418C, strain cdc73, stronger effect = lower value): 0.877 | normalized growth (locus YML016C, strain PPZ1, stronger effect = lower value): 1.03 | normalized growth (locus YML032C, strain rad52, stronger effect = lower value): 0.956 | normalized growth (locus YML124C, strain tub3, stronger effect = lower value): 1.03 | normalized growth (locus YMR078C, strain ctf18, stronger effect = lower value): 1.03 | normalized growth (locus YMR223W, strain ubp8, stronger effect = lower value): 0.978 | normalized growth (locus YMR307W, strain GAS1, stronger effect = lower value): 0.952 | normalized growth (locus YNL067W, strain RPL9B, stronger effect = lower value): 0.988 | normalized growth (locus YNL128W, strain TEP1, stronger effect = lower value): 0.98 | normalized growth (locus YNL233W, strain BNI4, stronger effect = lower value): 0.994 | normalized growth (locus YNL250W, strain rad50, stronger effect = lower value): 0.966 | normalized growth (locus YNL271C, strain bni1, stronger effect = lower value): 0.994 | normalized growth (locus YNL298W, strain CLA4, stronger effect = lower value): 0.924 | normalized growth (locus YNL307C, strain MCK1, stronger effect = lower value): 0.998 | normalized growth (locus YNR052C, strain pop2, stronger effect = lower value): 0.961 | normalized growth (locus YOL006C, strain TOP1, stronger effect = lower value): 0.903 | normalized growth (locus YOL012C, strain htz1): 1.68 | normalized growth (locus YOL147C, strain pex11, stronger effect = lower value): 1.04 | normalized growth (locus YOR061W, strain CKA2, stronger effect = lower value): 1.01 | normalized growth (locus YOR069W, strain VPS5, stronger effect = lower value): 1.02 | normalized growth (locus YOR136W, strain idh2, stronger effect = lower value): 0.998 | normalized growth (locus YOR144C, strain elg1, stronger effect = lower value): 1.02 | normalized growth (locus YOR184W, strain ser1, stronger effect = lower value): 0.891 | normalized growth (locus YOR316C, strain cot1, stronger effect = lower value): 1.02 | normalized growth (locus YPL241C, strain CIN2, stronger effect = lower value): 1.03 | normalized growth (locus YPR119W, strain clb2, stronger effect = lower value): 1.03 | normalized growth (locus YPR141C, strain kar3, stronger effect = lower value): 1.04 | normalized growth (locus YPR163C, strain tif3, stronger effect = lower value): 0.93 | normalized growth (locus YPR167C, strain met16, stronger effect = lower value): 0.973 | normalized growth (strain wtn01, stronger effect = lower value): 0.974

CC(=O)O[C@H]1CCC2(C)C3=C(CCC2C1(C)C)[C@]1(C)CCC(C(C)CCC=C(C)C)[C@@]1(C)CC3 (stereo not given in full)
normalized growth (locus YAL021C, strain ccr4, stronger effect = lower value): 1.05 | normalized growth (locus YAL026C, strain drs2, stronger effect = lower value): 0.971 | normalized growth (locus YAL030W, strain snc1, stronger effect = lower value): 0.996 | normalized growth (locus YBL061C, strain skt5, stronger effect = lower value): 0.99 | normalized growth (locus YBR009C, strain hhf1, stronger effect = lower value): 0.998 | normalized growth (locus YBR023C, strain chs3, stronger effect = lower value): 0.984 | normalized growth (locus YBR171W, strain sec66, stronger effect = lower value): 0.994 | normalized growth (locus YBR231C, strain swc5, stronger effect = lower value): 0.961 | normalized growth (locus YBR279W, strain paf1, stronger effect = lower value): 0.996 | normalized growth (locus YCL011C, strain gbp2, stronger effect = lower value): 1.01 | normalized growth (locus YCL016C, strain dcc1, stronger effect = lower value): 1.01 | normalized growth (locus YCL061C, strain MRC1, stronger effect = lower value): 0.995 | normalized growth (locus YCL069W, strain vba3, stronger effect = lower value): 0.999 | normalized growth (locus YCR088W, strain abp1, stronger effect = lower value): 1 | normalized growth (locus YDL005C, strain med2, stronger effect = lower value): 0.983 | normalized growth (locus YDL040C, strain nat1, stronger effect = lower value): 0.991 | normalized growth (locus YDR001C, strain nth1, stronger effect = lower value): 1.01 | normalized growth (locus YDR069C, strain doa4, stronger effect = lower value): 0.966 | normalized growth (locus YDR137W, strain rgp1, stronger effect = lower value): 0.957 | normalized growth (locus YDR159W, strain sac3, stronger effect = lower value): 0.965 | normalized growth (locus YDR195W, strain ref2): 0.958 | normalized growth (locus YDR297W, strain sur2, stronger effect = lower value): 0.993 | normalized growth (locus YDR334W, strain swr1, stronger effect = lower value): 1 | normalized growth (locus YDR335W, strain msn5, stronger effect = lower value): 1.01 | normalized growth (locus YDR392W, strain spt3, stronger effect = lower value): 0.979 | normalized growth (locus YEL003W, strain gim4, stronger effect = lower value): 0.969 | normalized growth (locus YEL037C, strain rad23, stronger effect = lower value): 0.999 | normalized growth (locus YEL061C, strain CIN8 (second series), stronger effect = lower value): 1.01 | normalized growth (locus YER015W, strain faa2, stronger effect = lower value): 0.996 | normalized growth (locus YER016W, strain bim1, stronger effect = lower value): 0.995 | normalized growth (locus YER111C, strain swi4, stronger effect = lower value): 0.986 | normalized growth (locus YER155C, strain BEM2 (second series), stronger effect = lower value): 1.02 | normalized growth (locus YFR010W, strain ubp6, stronger effect = lower value): 0.97 | normalized growth (locus YGL167C, strain pmr1, stronger effect = lower value): 0.99 | normalized growth (locus YGL173C, strain kem1, stronger effect = lower value): 0.971 | normalized growth (locus YGL227W, strain vid30, stronger effect = lower value): 0.996 | normalized growth (locus YGL240W, strain doc1, stronger effect = lower value): 0.988 | normalized growth (locus YGL253W, strain hxk2, stronger effect = lower value): 0.933 | normalized growth (locus YHR013C, strain ard1, stronger effect = lower value): 1.02 | normalized growth (locus YHR027C, strain rpn1, stronger effect = lower value): 0.993 | normalized growth (locus YHR030C, strain SLT2, stronger effect = lower value): 0.968 | normalized growth (locus YHR079C, strain IRE1, stronger effect = lower value): 0.994 | normalized growth (locus YHR142W, strain chs7, stronger effect = lower value): 0.994 | normalized growth (locus YJL092W, strain hpr5, stronger effect = lower value): 0.996 | normalized growth (locus YJL095W, strain BCK1 (second series), stronger effect = lower value): 0.999 | normalized growth [1]: 0.956 | normalized growth (locus YJL115W, strain asf1, stronger effect = lower value): 0.987 | normalized growth (locus YJL129C, strain trk1, stronger effect = lower value): 0.977 | normalized growth (locus YJL154C, strain vps35, stronger effect = lower value): 0.999 | normalized growth (locus YJL164C, strain tpk1, stronger effect = lower value): 1.03 | normalized growth (locus YJL166W, strain qcr8, stronger effect = lower value): 0.98 | normalized growth (locus YJL187C, strain SWE1, stronger effect = lower value): 0.997 | normalized growth (locus YJR066W, strain TOR1, stronger effect = lower value): 0.937 | normalized growth (locus YKL160W, strain elf1, stronger effect = lower value): 1.03 | normalized growth (locus YKR026C, strain gcn3, stronger effect = lower value): 0.992 | normalized growth (locus YKR091W, strain srl3, stronger effect = lower value): 1 | normalized growth (locus YLL001W, strain dnm1, stronger effect = lower value): 0.958 | normalized growth (locus YLL026W, stronger effect = lower value): 1 | normalized growth (locus YLL041C, strain sdh2, stronger effect = lower value): 1 | normalized growth (locus YLR027C, strain aat2, stronger effect = lower value): 1 | normalized growth (locus YLR113W, strain HOG1, stronger effect = lower value): 0.957 | normalized growth (locus YLR221C, strain rsa3, stronger effect = lower value): 0.98 | normalized growth (locus YLR258W, strain gsy2, stronger effect = lower value): 0.999 | normalized growth (locus YLR262C, strain YPT6 (second series), stronger effect = lower value): 0.951 | normalized growth (locus YLR320W, strain mms22, stronger effect = lower value): 0.995 | normalized growth (locus YLR342W, strain FKS1, stronger effect = lower value): 1 | normalized growth (locus YLR357W, strain rsc2, stronger effect = lower value): 0.996 | normalized growth (locus YLR370C, strain arc18, stronger effect = lower value): 0.988 | normalized growth (locus YLR384C, strain iki3, stronger effect = lower value): 0.968 | normalized growth (locus YML120C, strain ndi1, stronger effect = lower value): 1.01 | normalized growth (locus YMR058W, strain fet3, stronger effect = lower value): 0.975 | normalized growth (locus YMR125W, strain sto1, stronger effect = lower value): 1.02 | normalized growth (locus YMR129W, stronger effect = lower value): 1 | normalized growth (locus YMR205C, strain PFK2, stronger effect = lower value): 1.03 | normalized growth (locus YMR231W, strain pep5, stronger effect = lower value): 0.983 | normalized growth (locus YNL071W, strain lat1, stronger effect = lower value): 1.04 | normalized growth (locus YNL183C, strain NPR1, stronger effect = lower value): 0.896 | normalized growth (locus YNL209W, strain ssb2, stronger effect = lower value): 1.01 | normalized growth (locus YNL248C, strain rpa49, stronger effect = lower value): 0.97 | normalized growth (locus YNL322C, strain KRE1 (second series), stronger effect = lower value): 0.978 | normalized growth (locus YNR049C, strain mso1, stronger effect = lower value): 0.988 | normalized growth (locus YOR001W, strain rrp6, stronger effect = lower value): 0.923 | normalized growth (locus YOR070C, strain gyp1, stronger effect = lower value): 1 | normalized growth (locus YOR080W, strain dia2, stronger effect = lower value): 0.969 | normalized growth (locus YOR083W, strain WHI5, stronger effect = lower value): 1.02 | normalized growth (locus YOR106W, strain vam3, stronger effect = lower value): 1.02 | normalized growth (locus YOR231W, strain MKK1, stronger effect = lower value): 0.969 | normalized growth (locus YOR265W, strain rbl2, stronger effect = lower value): 1.01 | normalized growth (locus YOR270C, strain vph1, stronger effect = lower value): 0.814 | normalized growth (locus YOR290C, strain snf2, stronger effect = lower value): 1.02 | normalized growth (locus YPL051W, strain arl3, stronger effect = lower value): 0.989 | normalized growth (locus YPL078C, strain atp4, stronger effect = lower value): 1.04 | normalized growth (locus YPL106C, strain sse1, stronger effect = lower value): 1.09 | normalized growth (locus YPL240C, strain hsp82, stronger effect = lower value): 0.994 | normalized growth (locus YPL256C, strain CLN2, stronger effect = lower value): 0.979
